# According to PubChem BioAssay (Tox21):
# Inconclusive results are not listed. Calls of active or inactive are those of the source. The call rests on the fitted dose curve.
# Molecular target: Beta-2 adrenergic receptor (Homo sapiens) (UniProt P07550)
# Experiment: Adrenergic beta2 receptor (ADRB2) small molecule antagonists, cell-based qHTS assay (AID 1963592); further: nearly all actives have a fitted effect of over 50% in size
# Details: CHO-ADRB2 cells, isoproterenol-stimulated cAMP HTRF ratio, 0.5 h; series mostly up to 92.4 µM; activity change, negative = inhibition: at the top concentration
# From the text: U.S. Tox21 Program National Center for Advancing Translational Sciences [NCATS] Division of Preclinical Innovation [DPI] U.S. Environmental Protection Agency [EPA] National Institutes of Environmental Health Sciences [NIEHS] National Toxicology Program [NTP] U.S. Food and Drug Administration [FDA] Tox21 Assay Overview: Beta adrenergic receptors (Beta-ARs) belong to the G-protein coupled receptor (GPCR) superfamily, includes three subtypes - beta1, beta2, and beta3. Beta1-AR is the predominant receptor subtype expressed in the heart, and beta2-AR is expressed in the kidney, lung, blood vessel and in the heart, and beta3 is found in the adipocytes. Beta1 and 2 ARs couple to Gs protein and elevate cyclic adenosine mono phosphate (cAMP), which activates protein kinase A and leads to the downstream signaling responsible for the physiological actions. Beta-AR agonists or antagonists are the most prescribed therapeutic agents for heart failure and asthma, and these were one of the first target receptors for the rational drug design. Tox21 10K compound library was screened using the cAMP-Gs dynamic assay (Cisbio Bioassays, Shelton, CT) to identify agonists/antagonists of the Gs-coupled human adrenergic, beta2 receptor (ADRB2) in the CHO-ADRB2 cell line (Codex BioSolutions, Inc. Gaithersburg, MD), which stably over-expresses ADRB2. The principle of cAMP-Gs dynamic assay is based on HTRF technology, which facilitates the fluorescence resonance energy transfer (FRET) between donor Europium cryptate and acceptor d2-labeled cAMP. The cAMP generated within cells competes with the red acceptor, d2-labled cAMP, for binding to the monoclonal anti-cAMP-cryptate (Europium donor). An increase in intracellular cAMP leads to the disruption of FRET signal, and the signal is inversely proportional to the cAMP concentration. Propranolol HCl (Sigma-Aldrich, St. Louis, MO) was used as a positive control in the screening.
# Tox21 Assay Protocol Summary: CHO-ADRB2 cells were dispensed at 1,000/well in 4uL assay medium into white/solid 1536-well plates (Greiner Bio-One North America Inc., Monroe, NC) using a Multidrop Combi dispenser (ThermoFisher Scientific, Waltham, MA). The assay plates were incubated at 37C and 5% CO2 for an overnight (18-20hr). Then positive control and test compounds dissolved in DMSO were transferred to the assay plates at 23nL using a Pintool station (Wako, San Diego, CA). Following the compound and positive control transfer, 1uL agonist-stimulation mix containing 1nM Isoproterenol HCl, 100uM IBMX and 25uM Ro-20-1724 was added to each well of the assay plates using BioRAPTR Flying Reagent Dispenser (FRD, Beckman Coulter, Brea, CA). The assay plates were incubated at room temperature for 0.5hr. Then 2.5ul each d2-labled cAMP and anti-cAMP-cryptate solutions were added separately to each well of the assay plates using an FRD and the assay plates were incubated at room temperature for 1hr. The fluorescence signal was measured at two different wavelengths (665nm and 615nm) using an Envision plate reader (Perkin Elmer, Shelton, CT). Data were expressed as the ratio of 665 nm/615 nm.
# On the % scale 0 is the no-effect control and ±100 the full control effect.
# Chain of Beta-2 adrenergic receptor (Homo sapiens) (P07550 whole entry, looked up): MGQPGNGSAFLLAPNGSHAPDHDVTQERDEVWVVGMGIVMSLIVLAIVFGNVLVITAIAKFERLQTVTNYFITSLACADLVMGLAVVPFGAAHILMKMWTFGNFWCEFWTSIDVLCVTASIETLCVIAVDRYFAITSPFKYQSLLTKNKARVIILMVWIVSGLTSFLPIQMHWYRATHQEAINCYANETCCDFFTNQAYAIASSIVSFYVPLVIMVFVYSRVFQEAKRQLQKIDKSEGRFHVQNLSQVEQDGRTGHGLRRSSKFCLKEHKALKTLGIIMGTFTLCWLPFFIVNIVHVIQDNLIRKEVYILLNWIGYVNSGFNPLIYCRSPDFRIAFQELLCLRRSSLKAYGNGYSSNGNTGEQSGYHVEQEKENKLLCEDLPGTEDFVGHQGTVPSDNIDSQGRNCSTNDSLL
Structure (SMILES),"activity change, negative = inhibition",Potency
CCCn1cc[n+](C)c1C,-16.3% (inactive),–
Clc1ccc(Cn2c(CN3CCCC3)nc3ccccc32)cc1,-27.8% [at 42.5 µM] (inactive),–
CC(C)COC(=O)/C=C/c1ccccc1,1.49% (inactive),–
CC/C=C\CCOC(C)OCC (stereo not given),-2.41% [at 42.5 µM] (inactive),–
CSc1ccc(Oc2ccc(S(N)(=O)=O)cc2CN(C)C)cc1C,-12.3% (inactive),–
C[N+]1(C)CCC(OC(=O)C(O)(c2ccccc2)C2CCCC2)C1 (stereo not given),0.0109% [at 42.5 µM] (inactive),–
CC(C)c1ccccc1N,3.92% (inactive),–
Cc1onc(-c2c(Cl)cccc2Cl)c1C(=O)Cl,-13.2% [at 42.5 µM] (inactive),–
O=c1cc(-c2ccc(O)cc2)oc2cc(O)cc(O)c12,–,inactive
CC(C)(C)c1ccc(C(=O)O)cc1,-0.784% (inactive),–
CCOB(OCC)OCC,4.87% (inactive),–
COc1cc(C(C)C)c2c(c1)S(=O)(=O)N(COc1cc(=O)n3cccc(OCCN4CCCCC4)c3n1)C2=O,1.57% [at 19 µM] (inactive),–
O=C(O)CO,-1.34% (inactive),–
CCCCCCCCCCCC(=O)OCC,-4.13% (inactive),–
CC(C)(C)C1CCCCC1=O (stereo not given),1.26% (inactive),–
O[Si](c1ccccc1)(c1ccccc1)c1ccccc1,-11% (inactive),–
CN1CCN(C)CC1,5.06% (inactive),–
CC/C(C)=N\O[Si](C)(O/N=C(\C)CC)O/N=C(\C)CC,-6.01% (inactive),–
CCCCN(CCN(CCCC)C(=O)N1CCOCC1)C(=O)N1CCOCC1,-4.23% [at 42.5 µM] (inactive),–
C=CC(=C)CCCC(C)(C)OC(C)=O,-9.68% (inactive),–

Structure (SMILES),"activity change, negative = inhibition",Potency
C[C@@H]1C[C@H]2[C@@H]3CCC4=CC(=O)C=C[C@]4(C)[C@@]3(Cl)[C@@H](O)C[C@]2(C)[C@@]1(OC(=O)c1ccco1)C(=O)CCl,-7.27% [at 42.5 µM] (inactive),–
CCCCCCCCCCCCCCC[C@H](O)[C@@H](N)CO,-6.03% [at 42.5 µM] (inactive),–
O=C(Nc1ccc(S(=O)(=O)N2CCOCC2)cc1)c1cc(Cl)ccc1NS(=O)(=O)c1ccc(Cl)s1,-19.8% [at 42.5 µM] (inactive),–
OCCCS,1.51% (inactive),–
COC(=O)CSc1cc(N=c2sc(=O)n3n2CCCC3)c(F)cc1Cl,-17.8% (inactive),–
CC(=O)c1ccc(OCC(=O)N2CCCCC2)cc1,-9.75% [at 42.5 µM] (inactive),–
CC1(C)O[C@@H]2C[C@H]3[C@@H]4C[C@H](F)C5=CC(=O)C=C[C@]5(C)[C@H]4[C@@H](O)C[C@]3(C)[C@]2(C(=O)CO)O1,-6.13% [at 42.5 µM] (inactive),–
Cc1ncc([N+](=O)[O-])n1CC(O)CCl (stereo not given),-1.7% [at 42.5 µM] (inactive),–
CN(C)c1ccc(O)c2c1C[C@H]1C[C@H]3[C@H](N(C)C)C(=O)C(C(N)=O)=C(O)[C@@]3(O)C(=O)C1=C2O,–,inactive
C=CC(=O)N1CCOCC1,-14.5% (inactive),–
CCCCCOC(=O)Nc1nc(=O)n([C@@H]2O[C@H](C)[C@@H](O)[C@H]2O)cc1F,3.52% [at 42.5 µM] (inactive),–
C=C1c2cccc(O)c2C(O)=C2C(=O)[C@]3(O)C(O)=C(C(N)=O)C(=O)[C@@H](N(C)C)[C@@H]3[C@@H](O)[C@H]12,3.78% [at 42.5 µM] (inactive),–
CCCCCCCCCCCCCCCCC(C(=O)O)C(O)(CC(=O)O)C(=O)O (stereo not given),9.87% [at 42.5 µM] (inactive),–
Oc1ccc2c(c1)-c1ccccc1C2,-5.87% (inactive),–
Nc1ccn([C@@H]2O[C@H](CO)[C@@H](O)[C@@H]2O)c(=O)n1,5.31% (inactive),–
NCCCC(O)(P(=O)(O)O)P(=O)(O)O,1.16% [at 42.5 µM] (inactive),–
C/C(C=O)=C\c1ccccc1,-11.6% (inactive),–
CN(C/C=C/C#CC(C)(C)C)Cc1cccc2ccccc12,-0.481% [at 42.5 µM] (inactive),–
CCC(C)n1ncn(-c2ccc(N3CCN(c4ccc(OC[C@H]5CO[C@](Cn6cncn6)(c6ccc(Cl)cc6Cl)O5)cc4)CC3)cc2)c1=O (stereo not given in full),3.01% [at 42.5 µM] (inactive),–
C[C@H](NC(CCc1ccccc1)C(=O)O)C(=O)N1CCC[C@H]1C(=O)O (stereo not given in full),-3.61% [at 42.5 µM] (inactive),–
